The list is not random: actives were taken first. Their share in the collection is about 9.2%.
ALDH1A1 inh: blocks purified human ALDH1A1 activity. Potency, µM (highest dose often 75.3 µM), actives largely listed as inhibitors. Purified ALDH1A1, NADH fluorescence, propionaldehyde substrate. hit rate 7.3% among 220,000
Target sequence (P00352 whole entry, looked up): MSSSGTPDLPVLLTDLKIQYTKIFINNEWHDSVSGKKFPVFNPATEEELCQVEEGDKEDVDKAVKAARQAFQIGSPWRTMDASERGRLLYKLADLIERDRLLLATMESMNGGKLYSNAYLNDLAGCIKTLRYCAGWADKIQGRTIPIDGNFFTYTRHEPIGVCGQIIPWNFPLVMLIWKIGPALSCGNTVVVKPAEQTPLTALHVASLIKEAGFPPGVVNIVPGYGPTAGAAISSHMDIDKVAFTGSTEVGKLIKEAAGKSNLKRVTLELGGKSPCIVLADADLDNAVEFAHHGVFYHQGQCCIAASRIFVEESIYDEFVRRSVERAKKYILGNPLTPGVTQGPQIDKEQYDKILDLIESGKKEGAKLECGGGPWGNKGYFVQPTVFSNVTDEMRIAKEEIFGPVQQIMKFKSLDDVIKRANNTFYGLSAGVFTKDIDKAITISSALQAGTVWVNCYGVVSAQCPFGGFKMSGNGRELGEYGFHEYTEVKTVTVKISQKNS
HTT cytoprotect: cytoprotection in Huntington HTT-Q103 PC12 cell model. PC12 HTT-Q103 induced, cytoprotection, ATP luminescence, 40 h. Potency, µM (top dose mostly 56.4 µM), hits mostly activators. hit rate 0.14% among 230,000. AID 1471; active = well fitted curve in the direction sought with a large enough effect; inconclusive = small, poorly fitted or top-dose-only effect, or another doubt; inactive = no such curve, though single readings can be large; an effect the other way counts as inactive or inconclusive; note: nearly all actives have a fitted effect of over 45% in size
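Compounds added alongside 100 nM tebufenozide, which induces toxic Q103 huntingtin exon 1-GFP in stable PC12 cells; surviving cells quantified by luminescent ATP measurement. Medium: phenol red-free DMEM, 5% equine and 5% calf serum.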
LMNA splice mod: modulators of lamin A splicing; HeLa LMNA splicing GFP/RFP minigene ratio, 48 h; Potency, µM (titrated, usually from 46.1 µM), most hits filed as inhibitors; hit rate 0.01% among 200,000; AID 1487; active = well fitted inhibition curve with a large enough effect in the signal ratio, with a control signal flat, not every such curve was filed as active; inconclusive = small, poorly fitted or top-dose-only effect, or effect the other way, or a change in a side signal; the % refers to the signal ratio
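S3 HeLa stable clones carrying a lamin A-EGFP splicing minigene plus DsRed2 were seeded at 600 cells/well in Opti-MEM with 2% FBS, pin-dosed and incubated 48 h at 37°C. Acumen cytometry (488 nm) gave the GFP/RFP total-intensity ratio.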
HPGD inh: HPGD (human) dehydrogenase inhibition. purified HPGD, NADH fluorescence kinetic, PGE2 substrate. P15428. hit rate 4.3% among 150,000. AID 894. Potency, µM, most hits filed as inhibitors
Target sequence (P15428 whole entry, looked up): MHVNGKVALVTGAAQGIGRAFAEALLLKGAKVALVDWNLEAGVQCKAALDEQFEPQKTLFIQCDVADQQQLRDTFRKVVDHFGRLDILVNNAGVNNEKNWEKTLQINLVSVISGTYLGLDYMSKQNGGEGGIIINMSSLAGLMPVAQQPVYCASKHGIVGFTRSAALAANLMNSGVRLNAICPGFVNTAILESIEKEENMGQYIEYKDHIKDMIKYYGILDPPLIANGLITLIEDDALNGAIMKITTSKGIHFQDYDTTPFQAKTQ
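NADH formation kinetics: reaction with 30 uM PGE2 and 1 mM NAD+ (final), 20 nM enzyme, Tris-HCl pH 8 with Tween 20, after 15 min compound preincubation at room temperature. Fluorescence change, last versus first of five reads.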
HTT aggregate: inhibitors of mutant huntingtin aggregate formation in PC12 cells | PC12 HttQ103-GFP aggregates, Acumen cytometry, 40 h | Potency, µM (series often up to 46.1 µM), hits mostly inhibitors | hit rate 1.1% among 220,000 | AID 1688; active = well fitted curve in the direction sought with a large enough effect; inconclusive = small, poorly fitted or top-dose-only effect, or another doubt; inactive = no such curve, though single readings can be large; an effect the other way counts as inactive or inconclusive; note: nearly all actives have a fitted effect of over 60% in size
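Ecdysone-promoter PC12 model expressing HTT exon 1 Q103 fused to GFP, induced by tebufenozide at 100 nM final. Compounds titrated; aggregates sized 1–25 µm scored on a 488 nm laser cytometer.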
KDM4E inh: blocks human JMJD2E demethylase activity; B2RXH2; JMJD2E catalytic domain, FDH-coupled NADH fluorescence (FDH is formaldehyde dehydrogenase); Potency, µM (doses to about 57.1 µM), most hits filed as inhibitors; hit rate 1.6% among 230,000; AID 2147; note: nearly all actives have a fitted effect of over 50% in size
Numbers stand for hits; ! = not active in a repeat; [ ] = another dose, or the depositor's remark. Unless noted, calls come from the whole dose curve; as a rule, active = well fitted inhibition curve with a large enough effect (not every such curve was filed as active); inconclusive = small, poorly fitted or top-dose-only effect, or another doubt; inactive = no such curve, though single readings can be large or run the other way.

`Clc1ccccc1-c1nnc2n1CCCCC2` gave HTT cytoprotect inactive[10 µM], HTT aggregate inactive[9.22 µM] and KDM4E inh inactive.
For Cc1ccc(NCc2ccccc2O)cc1 the results were ALDH1A1 inh inactive, HTT cytoprotect inactive, LMNA splice mod inactive, HPGD inh inactive, HTT aggregate inactive and KDM4E inh inactive.
`O=C(C1CCN(C2CC(=O)N(c3ccc(F)cc3)C2=O)CC1)N1CCOCC1` (stereo not given) gave ALDH1A1 inh 7.08µM, HTT cytoprotect inactive[0.074 µM], LMNA splice mod inactive, HPGD inh inactive, HTT aggregate inconclusive and KDM4E inh inactive.
Screening CS(=O)(=O)Nc1cccc(-c2cncnc2Nc2ccc(F)cc2)c1 returned ALDH1A1 inh inconclusive, HTT cytoprotect inactive and LMNA splice mod inactive.
`COc1ccc(CCNC(=O)CSc2nnc(-c3cccc(C)c3)o2)cc1OC` gave ALDH1A1 inh 18µM, HTT cytoprotect inactive, LMNA splice mod inactive, HPGD inh inactive, HTT aggregate inactive and KDM4E inh inactive.
`CCCCOc1ccc(C(=O)NCC(c2ccc(Cl)cc2)N2CCOCC2)cc1` (stereo not given) gave LMNA splice mod inactive.
For Cn1cccc1/C=C1\SC(=S)N(CC(=O)O)C1=O the results were ALDH1A1 inh inactive, HTT cytoprotect inactive[10 µM], LMNA splice mod inactive, HPGD inh 28µM, HTT aggregate inactive and KDM4E inh inactive.
Screening COc1ccc(S(=O)(=O)n2nc(OC(=O)c3cccs3)cc2NC(=O)c2cccs2)cc1 returned ALDH1A1 inh inactive, HTT cytoprotect inactive[10 µM], HTT aggregate inactive[9.22 µM] and KDM4E inh inactive.
Screening CCCCCC(=O)NNC(=S)NC(=O)c1ccc([N+](=O)[O-])cc1 returned ALDH1A1 inh 6.3µM, HTT cytoprotect inactive, LMNA splice mod inconclusive, HTT aggregate inactive and KDM4E inh inactive.
`Cc1ccc(/C=N/n2c(-c3cccnc3)n[nH]c2=S)s1` gave ALDH1A1 inh inconclusive, HTT cytoprotect inactive[10 µM], LMNA splice mod inactive, HPGD inh 13µM, HTT aggregate inactive and KDM4E inh inactive.
For COc1ccc(-c2cc(=O)[nH][nH]2)cc1 the results were ALDH1A1 inh inactive, HTT cytoprotect inactive[10 µM], LMNA splice mod inactive, HPGD inh inactive, HTT aggregate inactive and KDM4E inh inconclusive.
`CN1CCCC2(CCN(C(=O)c3cccn3C)CC2)C1` gave ALDH1A1 inh inactive, HTT cytoprotect inactive and HPGD inh inactive.
Screening O=C(COc1ccc(S(=O)(=O)N2CCCC2)cc1Cl)NCc1ccc2c(c1)OCO2 returned ALDH1A1 inh 5.01µM, HTT cytoprotect inactive, LMNA splice mod inactive, HPGD inh inactive, HTT aggregate inactive and KDM4E inh inactive.
COC(=O)CN1C(=O)N/C(=C/c2ccc(OC)cc2)C1=O was read as ALDH1A1 inh inconclusive, HTT cytoprotect inactive, HTT aggregate inactive and KDM4E inh inactive.
For OC[C@@H]1O[C@@H](n2cnc3c(NCc4ccco4)ncnc32)[C@H](O)[C@H]1O the results were HTT cytoprotect inactive.
`CCCCCCCn1c2c(c(=N)c3c1CCC3)CCCC2` gave ALDH1A1 inh inactive, LMNA splice mod inconclusive and KDM4E inh 3.55µM.
CN(C)C(=O)CCSC(SCCC(=O)O)c1cccc(/C=C/c2ccc3ccc(Cl)cc3n2)c1 (stereo not given) was read as HTT cytoprotect inactive and HTT aggregate inactive.
For CC(=O)O[C@]1(C(C)=O)CC[C@H]2[C@@H]3C[C@H](C)C4=CC(=O)CC[C@]4(C)[C@H]3CC[C@@]21C the results were ALDH1A1 inh 32µM!, HTT cytoprotect inactive, LMNA splice mod inconclusive, HPGD inh inactive, HTT aggregate inactive and KDM4E inh inactive.
`CC1(O)CC(=O)N(c2ccccc2)O1` (stereo not given) gave ALDH1A1 inh 22µM, HTT cytoprotect inactive, LMNA splice mod inactive, HPGD inh inactive, HTT aggregate inactive and KDM4E inh inactive.
`O=C(/C=C/c1ccc(O)c(O)c1)OC(Cc1ccc(O)c(O)c1)C(=O)O` (stereo not given) gave ALDH1A1 inh inactive, HTT cytoprotect inconclusive, HPGD inh 22.4µM! and KDM4E inh 3.98µM.
For O=C(CCSCc1ccccc1Cl)NC1CCCC1 the results were ALDH1A1 inh inactive, HTT cytoprotect inactive[10 µM], LMNA splice mod inactive, HPGD inh 11µM, HTT aggregate inactive and KDM4E inh inactive.
Screening CC(Nc1cccnc1)=C(C#N)C#N returned ALDH1A1 inh inactive, HTT cytoprotect inactive, LMNA splice mod inconclusive, HTT aggregate inactive and KDM4E inh inactive.
Cc1cc(Cl)ccc1OCCCC(=O)NCC1CCCO1 (stereo not given) was read as ALDH1A1 inh inactive, HTT cytoprotect inactive, LMNA splice mod inactive, HPGD inh 11µM, HTT aggregate inactive and KDM4E inh inactive.
C=CCNC(=O)c1oc2ccc(S(=O)(=O)N(CC)CC)cc2c1C was read as ALDH1A1 inh 20µM, HTT cytoprotect inactive, LMNA splice mod inactive, HPGD inh 20µM, HTT aggregate inactive and KDM4E inh inactive.
For CCN(CC)C(=O)c1ccc(COc2ccccc2Cl)cc1 the results were ALDH1A1 inh inconclusive, HTT cytoprotect inactive, LMNA splice mod inactive, HPGD inh 0.35µM, HTT aggregate inactive[9.22 µM] and KDM4E inh inactive.
Screening CCOC(=O)C1=NOC2C3CC(C12)C1C(=O)N(CCc2ccc(OC)c(OC)c2)C(=O)C31 (stereo not given) returned HTT cytoprotect inactive[10 µM], HTT aggregate inactive[9.22 µM] and KDM4E inh inactive.
Screening COc1ccc(OC)c(NC(=O)CSc2nc(=O)n(CCN(C)C)c3c2CCC3)c1 returned LMNA splice mod inactive.
`CCOc1ccc2[nH]c(=O)c(C(c3nnnn3CC3CCCO3)N3CCc4ccccc4C3)cc2c1` (stereo not given) gave ALDH1A1 inh inconclusive, HTT cytoprotect inactive, LMNA splice mod inactive, HPGD inh inconclusive, HTT aggregate inactive and KDM4E inh inconclusive.
Screening COc1ccc(CNC(=O)c2ccc3c(=O)n(CCCN4CCCC4=O)c(=S)[nH]c3c2)cc1 returned ALDH1A1 inh 28µM, HTT cytoprotect inactive, LMNA splice mod inactive, HTT aggregate inactive and KDM4E inh inactive.
Screening COC(=O)CN1C(=O)N/C(=C/c2cc(Cl)c(OC)c(OC)c2)C1=O returned ALDH1A1 inh 4µM, HTT cytoprotect inactive, HTT aggregate inactive and KDM4E inh inconclusive.
Screening O=C(NC1CCCC1)c1sc(=S)n2c1[nH]c(=O)c1ccccc12 returned ALDH1A1 inh inconclusive, HTT cytoprotect inactive, LMNA splice mod inconclusive, HPGD inh inactive, HTT aggregate 8.9µM and KDM4E inh inactive.
O=C(Nc1ccc(Cl)cc1C(F)(F)F)C(Sc1nnc(-c2cccs2)o1)c1ccccc1 (stereo not given) was read as ALDH1A1 inh 2.8µM, HTT cytoprotect inactive[10 µM], LMNA splice mod inconclusive, HTT aggregate inactive and KDM4E inh inactive.
